The values that follow come from PubChem BioAssay.

The source made the active and inactive calls. Unless noted, no rule for the calls is given here.

A short description of test [1]: compounds binding Alexa647 anti-His antibody – biochemical, small-molecule microarray, 635 nm fluorescence, artefact control for SMM control protein annotation, primary screen (AID 1128).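 Also: score merges feature fluorescence with signal-to-noise for each printed compound spot.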 The settings on record: higher = more signal.
Test [2] concerns Human papillomavirus type 1a E7 protein (residues 1-88). The test can be described thus: HPV1a E7 small-molecule binders, primary screen, biochemical, small-molecule microarray, residues 1-88, 635 nm (AID 1129). The settings on record: small-molecule microarray binding, fluorescence 635 nm; higher = more signal.
The target of test [3] is Focal adhesion kinase 1 (Homo sapiens) (UniProt Q05397). The test can be described thus: PTK2 protein binding on printed compound slides – biochemical, small-molecule microarray, 635/667 nm fluorescence, BSA, DTT, primary screen (AID 1130).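 Also: composite of spot emission at 667 nm and signal to noise over triplicate slides.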 The settings on record: 635 nm fluorescence, higher = more signal.
In test [4] the test system is Fibrinogen (Alexa647-labelled). The test can be described thus: Alexa647-fibrinogen binding to printed small molecules – biochemical, small-molecule microarray, 635/667 nm fluorescence, artefact control for SMM control-protein annotation, profiling panel (AID 1131).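 Also: z-score merges 667 nm fluorescence with per-spot signal-to-noise over triplicate slides.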 The following applies: fibrinogen-A647 binding fluorescence, higher = more signal.
The target of test [5] is Follistatin (Homo sapiens) (UniProt P19883). The test can be described thus: FST protein binding to printed compounds – biochemical, small-molecule microarray, 635/667 nm fluorescence, primary screen (AID 1132). The following applies: 635 nm fluorescence, higher = more signal.
In test [6] the target is Fibroblast growth factor 2 (Homo sapiens) (UniProt P09038). The test can be described thus: basic fibroblast growth factor binding to printed compounds – biochemical, small-molecule microarray, 635/667 nm fluorescence, primary screen (AID 1133). The settings on record: FGF2, fluorescence 635/667, higher = more signal.
Test [7] is described as follows: JC-1 mitochondrial potential readout, lung cancer cells – cell-based, A549, JC-1 fluorescence, basal, 24 h, 100 nL, profiling panel (AID 1138).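 Also: A549 lung adenocarcinoma cells under basal conditions with no added stimulus; test concentration not given here.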 The following applies: higher = more signal.
Another test concerns Lefty1. The experiment in a line: Lefty1 protein binding to printed compounds – biochemical, small-molecule microarray, 635/667 nm fluorescence, primary screen (AID 1139). The settings on record: fluorescence 635/667, higher = more signal.
Test [8] has as its system wheat germ agglutinin (Triticum aestivum), Alexa647-labelled. The experiment in a line: Alexa647-WGA lectin binding to printed small molecules – biochemical, small-molecule microarray, 635/667 nm fluorescence, artefact control for SMM control-protein annotation, profiling panel (AID 1140).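 Also: score merges 667 nm feature emission with signal to noise over triplicate slides.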 The settings on record: WGA-A647 binding, 635 nm fluorescence, higher = more signal.

Test [9] deals with Luciferin 4-monooxygenase (Photinus pyralis) (UniProt P08659). The test can be described thus: inhibition of purified Photinus pyralis luciferase – biochemical, luminescence, purified enzyme, 2006 set, primary screen (AID 1141).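 Also: cell-free assay with purified firefly luciferase at 100 ng per well in PBS; test concentration not given here.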 The settings on record: purified firefly luciferase, SteadyGlo luminescence, 30 min; higher = more signal, called active from +8 up or from −8 down.
The subject of test [10] is Wnt5a (protein binding on small-molecule microarray). The experiment in a line: small molecules binding Wnt5a protein – biophysical, small-molecule microarray, 635/667 nm fluorescence, primary screen (AID 1142).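 Also: fluorescence read at 667 nm with signal to noise per printed feature.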 The settings on record: 635 nm fluorescence, higher = more signal.
Test [11] can be described thus: ATP-based viability of Huh7 replicon cells – cell-based, CellTiter-Glo luminescence, basal, 48 h, cytotoxicity control for HCV replication inhibitor project, primary screen (AID 1143).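 Also: Huh7 hepatoma cells carrying a hepatitis C replication reporter with no stimulus; test concentration not given here.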 The following applies: higher = more signal, called active from +8 up or from −8 down. For orientation: A replicon is a self-replicating genome or part of one, used to study replication in cells.

A short description of test [12]: Pseudomonas biofilm growth suppression – PAO1 strain, BacTiter-Glo luminescence, LB-PBS, primary screen (AID 1144). The settings on record: P. aeruginosa PAO1 biofilm, 12 h, higher = more signal.
Test [13] can be described thus: basal CRE-LacZ reporter activity in PC12 – cell-based, unstimulated, primary screen (AID 1145). The following applies: no forskolin, luminescence, 4.5 h, higher = more signal, called active from +8 up or from −8 down.
Test [14] in a line: forskolin-driven CRE-LacZ activity in PC12 – cell-based, CRE-LacZ reporter, forskolin-stimulated, primary screen (AID 1146).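 Also: PC12 cells with 6xCRE LacZ reporter stimulated by forskolin 10 µM; beta-galactosidase reporter signal reflecting CREB driven transcription.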 The following applies: luminescence, 4.5 h, higher = more signal, called active from +8 up or from −8 down.
Test [15] has as its target Streptavidin (Streptomyces avidinii) (UniProt P22629). The test can be described thus: compounds binding control protein streptavidin – biophysical, small-molecule microarray, 635/667 nm fluorescence, artefact control for SMM compound annotation, primary screen (AID 1147).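 Also: signal reflects streptavidin binding to arrayed compounds as a control protein.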 The settings on record: higher = more signal.
The nature of test [16]: probe aInhba binding on compound microarray – biochemical, small-molecule microarray, 635/667 nm fluorescence, primary screen (AID 1148).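 Also: score merges 667nm spot fluorescence with signal-to-noise for antibody binding to printed compounds.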 The settings on record: higher = more signal.
For test [17], the target named is Torsin-1A (Homo sapiens) (UniProt O14656). The test can be described thus: TOR1A wild-type binding on microarray – cell lysate, small-molecule microarray, lysate, 635/667 nm, primary screen (AID 1149). The settings on record: COS7 hTOR1A-WT lysate, 635 nm fluorescence, higher = more signal.
For test [18] the target is unchanged. The test can be described thus: torsin A mutant lysate binding on microarrays – cell lysate, small-molecule microarray, COS7 lysate, 635/667 nm fluorescence, primary screen (AID 1150).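 Also: score pools 667 nm emission and signal to noise measuring lysate protein binding.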 The following applies: COS7 hTOR1A mutant lysate, 635 nm fluorescence, higher = more signal.
Test [19] has as its system Sonic hedgehog protein (Shh). The test can be described thus: Sonic hedgehog microarray binding compounds – biochemical, small-molecule microarray, 635/667 nm fluorescence, primary screen (AID 1151).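 Also: Shh protein binding to compounds spotted on small-molecule microarray slides; score combines spot fluorescence intensity with signal-to-noise across triplicate slides.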 The settings on record: 635 nm fluorescence, higher = more signal.

Sequence of Follistatin (Homo sapiens) (P19883 whole entry, looked up): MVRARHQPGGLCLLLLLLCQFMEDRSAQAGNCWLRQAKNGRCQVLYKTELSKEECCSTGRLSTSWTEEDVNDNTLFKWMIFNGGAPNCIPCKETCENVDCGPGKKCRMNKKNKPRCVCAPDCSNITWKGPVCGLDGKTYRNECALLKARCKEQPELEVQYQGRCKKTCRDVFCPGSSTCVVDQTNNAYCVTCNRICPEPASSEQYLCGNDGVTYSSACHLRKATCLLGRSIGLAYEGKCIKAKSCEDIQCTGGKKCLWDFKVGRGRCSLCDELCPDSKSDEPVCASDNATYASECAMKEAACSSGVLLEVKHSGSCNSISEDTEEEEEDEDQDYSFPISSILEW
Sequence of Luciferin 4-monooxygenase (Photinus pyralis) (P08659 whole entry, looked up): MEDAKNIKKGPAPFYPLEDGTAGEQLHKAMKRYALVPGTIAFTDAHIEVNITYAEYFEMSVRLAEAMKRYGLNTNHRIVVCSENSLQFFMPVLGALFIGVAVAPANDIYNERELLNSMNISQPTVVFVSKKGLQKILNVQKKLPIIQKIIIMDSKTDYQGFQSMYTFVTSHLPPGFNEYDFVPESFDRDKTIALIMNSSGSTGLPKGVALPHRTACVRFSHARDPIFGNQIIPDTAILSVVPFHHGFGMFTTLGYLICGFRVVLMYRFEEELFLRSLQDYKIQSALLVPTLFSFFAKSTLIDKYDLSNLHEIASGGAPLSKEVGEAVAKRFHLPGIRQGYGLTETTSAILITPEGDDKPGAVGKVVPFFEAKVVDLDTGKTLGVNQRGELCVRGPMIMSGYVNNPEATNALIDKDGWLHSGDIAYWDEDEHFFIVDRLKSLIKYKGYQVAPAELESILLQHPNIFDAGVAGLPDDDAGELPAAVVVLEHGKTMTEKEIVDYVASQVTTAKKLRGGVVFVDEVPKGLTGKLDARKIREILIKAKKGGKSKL
Sequence of Torsin-1A (Homo sapiens) (O14656 whole entry, looked up): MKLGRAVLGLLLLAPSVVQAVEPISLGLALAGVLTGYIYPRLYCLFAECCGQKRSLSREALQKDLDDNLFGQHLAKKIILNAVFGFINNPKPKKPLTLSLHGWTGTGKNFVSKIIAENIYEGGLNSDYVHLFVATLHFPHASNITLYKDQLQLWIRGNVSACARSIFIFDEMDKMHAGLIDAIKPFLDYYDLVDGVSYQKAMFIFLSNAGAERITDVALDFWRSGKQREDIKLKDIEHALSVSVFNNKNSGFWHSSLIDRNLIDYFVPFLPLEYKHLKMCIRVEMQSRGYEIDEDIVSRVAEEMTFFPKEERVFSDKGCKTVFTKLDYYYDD
Sequence of Streptavidin (Streptomyces avidinii) (P22629 whole entry, looked up): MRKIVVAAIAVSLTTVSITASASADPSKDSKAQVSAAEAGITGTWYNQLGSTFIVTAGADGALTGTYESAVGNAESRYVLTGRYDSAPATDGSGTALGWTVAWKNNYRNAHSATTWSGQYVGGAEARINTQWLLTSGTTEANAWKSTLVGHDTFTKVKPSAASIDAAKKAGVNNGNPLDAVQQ
Sequence of Focal adhesion kinase 1 (Homo sapiens) (Q05397 whole entry, looked up): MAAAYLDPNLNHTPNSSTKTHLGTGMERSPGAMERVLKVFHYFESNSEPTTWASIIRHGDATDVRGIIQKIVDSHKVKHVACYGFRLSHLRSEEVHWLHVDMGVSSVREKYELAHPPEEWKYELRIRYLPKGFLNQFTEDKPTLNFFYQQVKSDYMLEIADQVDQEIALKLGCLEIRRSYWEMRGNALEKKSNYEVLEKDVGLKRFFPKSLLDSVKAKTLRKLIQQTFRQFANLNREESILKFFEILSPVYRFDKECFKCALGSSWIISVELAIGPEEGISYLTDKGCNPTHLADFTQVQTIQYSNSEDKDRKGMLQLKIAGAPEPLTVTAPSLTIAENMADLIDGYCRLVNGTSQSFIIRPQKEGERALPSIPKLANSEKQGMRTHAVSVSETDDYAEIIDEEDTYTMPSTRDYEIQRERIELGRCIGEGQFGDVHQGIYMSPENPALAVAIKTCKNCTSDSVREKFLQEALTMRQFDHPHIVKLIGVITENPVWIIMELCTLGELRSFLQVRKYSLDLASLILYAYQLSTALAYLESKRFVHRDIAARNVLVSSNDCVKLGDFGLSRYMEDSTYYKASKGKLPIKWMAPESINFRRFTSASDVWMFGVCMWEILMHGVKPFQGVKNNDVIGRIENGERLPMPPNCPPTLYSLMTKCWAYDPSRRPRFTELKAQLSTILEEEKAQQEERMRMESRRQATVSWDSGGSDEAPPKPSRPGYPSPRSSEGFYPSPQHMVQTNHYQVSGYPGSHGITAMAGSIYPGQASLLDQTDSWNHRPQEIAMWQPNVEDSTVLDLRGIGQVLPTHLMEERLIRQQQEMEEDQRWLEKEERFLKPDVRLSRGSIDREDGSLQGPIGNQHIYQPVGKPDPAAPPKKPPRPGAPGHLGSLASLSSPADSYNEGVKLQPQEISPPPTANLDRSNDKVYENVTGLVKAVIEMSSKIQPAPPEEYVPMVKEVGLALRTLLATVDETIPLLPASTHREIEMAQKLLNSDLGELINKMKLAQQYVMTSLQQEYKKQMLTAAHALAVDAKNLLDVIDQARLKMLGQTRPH
Sequence of Fibroblast growth factor 2 (Homo sapiens) (P09038 whole entry, looked up): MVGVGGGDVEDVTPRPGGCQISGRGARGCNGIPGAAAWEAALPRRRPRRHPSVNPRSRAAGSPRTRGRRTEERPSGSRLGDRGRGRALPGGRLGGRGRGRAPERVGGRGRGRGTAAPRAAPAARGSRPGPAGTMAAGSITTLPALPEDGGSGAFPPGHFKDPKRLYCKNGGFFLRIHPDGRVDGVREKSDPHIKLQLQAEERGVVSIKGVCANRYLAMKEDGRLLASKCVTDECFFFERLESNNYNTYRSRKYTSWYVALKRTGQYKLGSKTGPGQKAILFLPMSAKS

On to `COc1cc2c(cc1OC)CN(C(=O)[C@H]1[C@@H]3C(=O)O[C@@H](c4ccccc4)[C@@H](c4ccccc4)N3[C@@H](c3ccc(O)cc3)[C@]13C(=O)Nc1ccccc13)CC2`, for which the composite z-score in [1] was determined as 1.65; in [2], 1.19; in [3], 0.81; in test [4], 0.253; in [5], 0.354; in test [6], 0.39. Also, the composite z-score in the test with Lefty1 was 0.331; in [8] it was 0.115; in test [10], 0.0185; in test [15], -0.805; in test [16], 0.417; with Torsin-1A (Homo sapiens) [17] it was 0.191. Besides, the composite z-score in the test with Torsin-1A (Homo sapiens) [18] is 1.36; in test [19] it was 0.931. Besides, the z-score in test [7] was -0.517; in test [9], -0.204 (inactive); in test [11], -1.57 (inactive); in test [12], -0.219 (inactive); in test [13], 0.358 (inactive); in test [14], 0.282 (inactive).
Take `CCc1cccc(NC(=O)O[C@H]2[C@H](OC(=O)Nc3ccccc3-c3ccccc3)[C@@H](OC(=O)Nc3ccccc3-c3ccccc3)[C@@H](OC)O[C@@H]2CO)c1`: the composite z-score was 2.04 in test [1]; 1.31 in test [2]; 0.69 in test [3]; 1.02 in test [4]; 1.02 in test [5]; 0.179 in test [6]. The composite z-score in the test with Lefty1 was 0.345; in test [8] it was 1.08; in test [10], 0.729; in test [15], 0.751; in [16] it was -0.0087; in the test with Torsin-1A (Homo sapiens) [17] it was 1.19. Besides, the composite z-score in the test with Torsin-1A (Homo sapiens) [18] amounted to 1.64; in test [19], 0.203. Moreover, the z-score in [7] is -1.12; in test [9], 0.532 (inactive); in test [11] it was -6.04 (inactive); in test [12] it was -0.0932 (inactive); in test [13] it was -0.655 (inactive); in [14], -0.756 (inactive).
For `COC(=O)C(CC#Cc1ccc2c(c1)[C@]1(C(=O)N2)[C@H](C(=O)Nc2nc3ccccc3s2)[C@H]2C(=O)O[C@H](c3ccccc3)[C@H](c3ccccc3)N2[C@@H]1c1ccccc1OCCO)C(=O)OC`, the composite z-score is 1.41 in test [1]; 1.24 in [2]; 1.04 in test [3]; 0.964 in test [4]; 0.931 in test [5]; 0.452 in test [6]. The composite z-score in the test with Lefty1 was 0.625; in test [8] it was 1.29; in test [10] it was 0.573; in [15] it was 0.679; in test [16], 0.12; in the test with Torsin-1A (Homo sapiens) [17] it was 0.25. In addition, the composite z-score with Torsin-1A (Homo sapiens) [18] turned out to be 0.733; in test [19], 1.03. Moreover, the z-score in [7] is -2.25; in test [9], -0.293 (inactive); in [11], -5 (inactive); in [12] it was -0.438 (inactive); in [13] it was 0.389 (inactive); in test [14] it was 0.372 (inactive).
Regarding `C=C[C@H](CO[Si](CC)(CC)CC)N(Cc1ccc(OC(C)=O)c(OC)c1)S(=O)(=O)c1ccc(Br)cc1`, the composite z-score amounted to 2.48 in [1]; 1.08 in test [2]; 1.76 in test [3]; 0.967 in [4]; 1.28 in test [5]; 0.913 in test [6]. Also, the composite z-score in the test with Lefty1 was 0.237; in test [8], 0.713; in [10], 0.157; in test [15], 1.61; in [16], 0.403; in the test with Torsin-1A (Homo sapiens) [17] it was 0.837. Moreover, the composite z-score came to 0.671 with Torsin-1A (Homo sapiens) [18] and 1.15 in test [19]. The z-score in test [7] is -0.202; in test [9], 0.0578 (inactive); in [11], -4.96 (inactive); in [12] it was 0.451 (inactive); in [13] it was -0.263 (inactive); in test [14] it was 0.685 (inactive).
Consider `COc1ccc([C@H]2OC[C@@H]3C[C@@H](Cc4ccccc4)C(=O)N32)cc1`, for which the composite z-score is 1.3 in test [1]; 0.527 in test [2]; -0.181 in [3]; -0.0072 in test [4]; 0.62 in [5]; 0.91 in [6]. Further, the composite z-score is 1.08 in the test on Lefty1; 0.208 in test [8]; 0.157 in test [10]; -0.679 in test [15]; -0.0403 in test [16]; 0.656 with Torsin-1A (Homo sapiens) [17]. Further, the composite z-score with Torsin-1A (Homo sapiens) [18] worked out at 0.556; in [19], 1.33. Moreover, the z-score in [7] is 1.25; in [9], 0.0077 (inactive); in test [11], -0.316 (inactive); in test [12], 1.01 (inactive); in test [13] it was 0.978 (inactive); in test [14] it was 0.627 (inactive).
